# Records with an inconclusive call do not appear. A number with no mark means an inactive call. Active and inactive are the calls of the source. Calls come from the whole dose curve.
# Assay: qHTS assay to identify small molecule agonists of the progesterone receptor (PR) signaling pathway - cell viability counter screen (AID 1346799); note: nearly all actives have a fitted effect of over 45% in size
# Settings: PR-UAS-bla HEK293T viability, CellTiter-Glo luminescence, 16 h; series mostly up to 92.4 µM
# Description: National Center for Advancing Translational Sciences [NCATS]
# NIH Chemical Genomics Center [NCGC]
# U.S. Environmental Protection Agency [EPA]
# National Institutes of Environmental Health Sciences [NIEHS]
# National Toxicology Program [NTP]
# U.S. Food and Drug Administration [FDA]
# Progesterone receptor (PR), a nuclear hormone receptor, plays an important role in development, metabolic homeostasis and reproduction. It is activated by the steroid hormone progesterone. Endocrine disrupting chemicals (EDCs) and their interactions with steroid hormone receptors like PR causes disruption of normal endocrine function. To identify the compounds that stimulate PR signaling, a PR-UAS-bla GripTite cell line i.e. PR-UAS-bla HEK293T (Invitrogen, Carlsbad, CA, USA) containing a beta-lactamase reporter gene under the control of an UAS response element was used to screen Tox21 10K compound library. The cytotoxicity of the Tox21 compound library against the PR-bla cell line was tested in parallel by measuring the cell viability using CellTiter-Glo assay in the same wells.
# Tox21 Assay Protocol Summary:
# PR-UAS-bla HEK293T cells were dispensed at 3,000 cells/5 uL of assay medium containing 2% charcoal stripped FBS per well into black wall/clear-bottom 1536-well plates using a Multidrop Combi (ThermoFisher Scientific, Waltham, MA) dispenser. After the assay plates were incubated at a 37C and 5% CO2 for 6 hr, 23 nL of compounds dissolved in DMSO, positive controls or DMSO only was transferred to the assay plate by a Pintool station (Kalypsys, San Diego, CA). The plates were incubated at 37C and 5% CO2 for 16 hr. Then 1 uL of LiveBLAzer B/G FRET substrate was added using a Flying Reagent Dispenser (FRD, Aurora Discovery, San Diego, CA), the plates were incubated at room temperature for 2 hours, and fluorescence intensity was measured by an Envision plate reader (PerkinElmer, Shelton, CT). For cell viability readout that measures cytotoxicity, 4 uL/well of CellTiter-Glo reagent was added into the assay plates using a FRD. After 30 min incubation at room temperature, the luminescence intensity in the plates was measured using a ViewLux (PerkinElmer) plate reader.
# % is set by controls: 0 for no effect and ±100 for the full control effect.
Compound,"activity change, negative = cytotoxicity",outcome
O=S(=O)(O)c1ccc2c(N=Nc3ccc(S(=O)(=O)O)c4ccccc34)c(O)c(S(=O)(=O)O)cc2c1,18.6% [at 8.39 µM],
N#Cc1cscn1,,inactive
Nc1nnnn1-c1ccccc1,,inactive
CC1=NN(c2ccc(S(=O)(=O)O)cc2)C(=O)C1,,inactive
CNCCS(=O)(=O)O,,inactive
CCCC(CC)c1ccccc1 (stereo not given),,inactive
COc1cc(OC)nc(O[C@H](C(=O)O)C(OC)(c2ccccc2)c2ccccc2)n1,,inactive
Cc1ccc(N)cc1S(=O)(=O)O,,inactive
CO[C@@]1(NC(=O)Cc2cccs2)C(=O)N2C(C(=O)O)=C(COC(N)=O)CS[C@@H]21,,inactive
COCCc1ccccn1,,inactive
CC1CC(=O)CC(C)(C)C1 (stereo not given),,inactive
OC1OCCOC1O (stereo not given),,inactive
COc1cc(/C=C/C(N)=O)cc(OC)c1OC,,inactive
CCC(C)C(=O)OCCc1ccccc1 (stereo not given),,inactive
O=NN(CCCl)C(=O)NC1CCCCC1,,inactive
CCOCCOCC,,inactive
CCCCOC(=O)C(C)O (stereo not given),,inactive
CC(C)[C@H]1CC[C@H](C)C[C@@H]1O,,inactive
CCOC(=O)CC1(C)OCC(C)O1 (stereo not given),,inactive
Cn1c(=O)c2c(ncn2CCO)n(C)c1=O,,inactive

Compound,"activity change, negative = cytotoxicity",outcome
O=C[O][Al]([O]C=O)[O]C=O,,inactive
C=C(C)C1CC=C(C)C(=O)C1 (stereo not given),,inactive
CCCCCCCCCCCCCBr,,inactive
O=C(CN1CCNCC1)NC1CCCCC1,,inactive
CCCCCc1cccc(=O)o1,,inactive
COS(=O)(=O)O,,inactive
CO/N=C(/C(=O)N[C@@H]1C(=O)N2C(C(=O)[O-])=C(C[n+]3ccn4ncccc43)CS[C@H]12)c1nsc(N)n1,,inactive
COC(C)(OC)OC,,inactive
OC[C@H]1O[C@@H](O[C@@H]2[C@@H](CO)O[C@](O)(CO)[C@H]2O)[C@H](O)[C@@H](O)[C@H]1O,,inactive
CC1c2ccccc2CN1NC(=O)c1ccc(Cl)c(S(N)(=O)=O)c1 (stereo not given),,inactive
Cc1ccnc(N)c1,,inactive
CC(=O)O[C@@H]1CC2CCC1(C)C2(C)C (stereo not given in full),,inactive
c1ccc(-c2nn[nH]n2)cc1,,inactive
CC(CO)(CO)CO,,inactive
Cc1ncc([N+](=O)[O-])n1CC(C)O (stereo not given),,inactive
C/C(=C1\CCOC(=O)S1)N(C=O)Cc1cnc(C)nc1N,,inactive
N[C@@H](Cc1ccc(O)cc1)C(=O)O,-21.8% [at 8.39 µM],
C=CCOC(=O)CCCCCC,,inactive
CCCCCCCCCCCCCCCCCC#N,,inactive
C=CCCCCCCCCC(=O)OCCCC,,inactive
